Measured values reported in PubChem BioAssay (NCI).
Compounds without any hit were thinned out: in the full panel of roughly 79,000, 15% have a hit. Active and inactive are the calls of the source. Cut-off read from the data, not from the text of the source: active = growth inhibition above about 70%; inactive = the rest.

Assays:
[1] = NCI Yeast Anticancer Drug Screen. Data for the rad52 strain (AID 147);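 note: 0% = growth of vehicle-treated control cultures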; conditions: S. cerevisiae rad52 mutant growth inhibition, stronger effect = higher value
Method in brief: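 Genetically altered yeast (DNA damage repair defect) treated with compound; inhibition calculated relative to vehicle.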

[2] = NCI Yeast Anticancer Drug Screen. Data for the wt1 strain (AID 149);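 note: 0% = growth of vehicle-treated wt1 cultures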; conditions: S. cerevisiae wt1 strain (SPY 50644) growth inhibition, stronger effect = higher value
Method in brief: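 Each compound is tested on wt1 yeast and the loss of growth versus vehicle gives the inhibition value.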

[3] = NCI Yeast Anticancer Drug Screen. Data for the mgt1 strain (AID 153); conditions: S. cerevisiae mgt1 mutant growth inhibition, stronger effect = higher value
Method in brief: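 Read-out: yeast growth inhibition vs vehicle control. Strain mgt1, drawn from a panel altered in DNA damage repair or cell cycle control.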

[4] = NCI Yeast Anticancer Drug Screen. Data for the rad50 strain (AID 155);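 note: 0% = growth of vehicle-only cultures of the same strain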; conditions: S. cerevisiae rad50 strain growth inhibition, stronger effect = higher value
Method in brief: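 Vehicle-treated cultures provide the reference for the growth inhibition reported for compound-exposed, repair-deficient yeast.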

[5] = NCI Yeast Anticancer Drug Screen. Data for the mec2-1 strain (AID 157); conditions: S. cerevisiae mec2-1 strain, stronger effect = higher value
Method in brief: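 Cells of the genetically defined mec2-1 yeast strain are incubated with test compound. Inhibition of growth is calculated against vehicle-treated controls.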

[6] = NCI Yeast Anticancer Drug Screen. Data for the sgs1 mgt1 strain (AID 161);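 note: 0% = growth of cultures given vehicle only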; conditions: S. cerevisiae sgs1 mgt1 strain, stronger effect = higher value
Method in brief: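 Mutant yeast exposed to compound; growth scored against vehicle-only wells.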

[7] = NCI Yeast Anticancer Drug Screen. Data for the CLN2oe strain (AID 163);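 note: 0% = growth of vehicle-only control cultures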; conditions: S. cerevisiae CLN2oe strain, stronger effect = higher value
Method in brief: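 Strain altered in cell-cycle control, incubated with compound; growth compared to solvent-treated controls.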

[8] = NCI Yeast Anticancer Drug Screen. Data for the cln2 rad14 strain (AID 165);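 note: 0% = growth equal to vehicle treated cultures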; conditions: S. cerevisiae cln2 rad14 strain, stronger effect = higher value
Method in brief: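 The screen exposed genetically defined yeast (cln2 rad14) to test compounds and scored growth inhibition relative to vehicle-treated controls.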

[9] = NCI Yeast Anticancer Drug Screen. Data for the bub3 strain (AID 167); conditions: S. cerevisiae bub3 mutant strain, stronger effect = higher value
Method in brief: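 Mutant yeast screening strain plus compound; vehicle-treated cultures serve as the 0% inhibition reference.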

[10] = NCI Yeast Anticancer Drug Screen. Data for the wt2 strain (AID 169); conditions: S. cerevisiae wt2 strain growth inhibition, stronger effect = higher value
Method in brief: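 Steps: yeast strain treated with compound; growth recorded; inhibition calculated relative to cultures given vehicle alone.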

[11] = NCI Yeast Anticancer Drug Screen. Data for the mlh1 strain (AID 171);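 note: 0% = growth of vehicle-treated control cultures of the same strain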; conditions: S. cerevisiae mlh1 strain growth inhibition, stronger effect = higher value
Method in brief: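 Yeast screen: mutant strain plus compound, growth scored against vehicle control wells.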

[12] = NCI Yeast Anticancer Drug Screen. Data for the sgs1 strain (AID 173);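 note: 0% = growth of vehicle-only control cultures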; conditions: S. cerevisiae sgs1 mutant, stronger effect = higher value
Method in brief: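 Inhibition of yeast growth served as the measure. The mutant strain was treated with each compound, and growth was normalised to cultures receiving vehicle alone.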

[13] = NCI Yeast Anticancer Drug Screen. Data for the mlh1 rad18 strain (AID 175); conditions: S. cerevisiae mlh1 rad18 strain growth inhibition, stronger effect = higher value
Method in brief: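 Compound-treated yeast growth, normalised to vehicle controls. Strain bears defined DNA repair mutations.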

[14] = NCI Yeast Anticancer Drug Screen. Data for the rad18 strain (AID 177); conditions: S. cerevisiae rad18 mutant growth inhibition, stronger effect = higher value
Method in brief: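 Inhibition values reflect reduced yeast growth compared with vehicle-treated controls, using a strain engineered with a DNA damage repair defect.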

[15] = NCI Yeast Anticancer Drug Screen. Data for the rad14 strain (AID 159);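 note: 0% = growth of vehicle-treated control cultures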; conditions: S. cerevisiae rad14 strain growth inhibition, stronger effect = higher value
Method in brief: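 Inhibition of growth is reported for a repair-deficient yeast mutant following compound treatment, calculated relative to cultures that received vehicle.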

[16] = at 5.0 µM (retest, dose inferred, filed as 0.5)
[17] = at 50.0 µM (retest, dose inferred, filed as 5.0)

Measured: growth inhibition

CCCCC/C(=C(\C#N)C(=O)OCC)c1ccccc1
inactive: [1]; at 1.2 µM -2% | [1]; at 3.7 µM -1% | [1]; at 11.0 µM 1% | [1]; at 33.0 µM 7% | [1]; at 100.0 µM 9% | [2]; at 1.2 µM -2% | [2]; at 3.7 µM -2% | [2]; at 11.0 µM -1% | [2]; at 33.0 µM -4% | [2]; at 100.0 µM -4% | [3]; at 1.2 µM -3% | [3]; at 3.7 µM -2% | [3]; at 11.0 µM -3% | [3]; at 33.0 µM -2% | [3]; at 100.0 µM 7% | [4]; at 1.2 µM -1% | [4]; at 3.7 µM -1% | [4]; [16] 7% | [4]; at 11.0 µM 4% | [4]; at 33.0 µM 7% | [4]; [17] -4% | [4]; at 50.0 µM -7% | [4]; at 100.0 µM -6% | [5]; at 1.2 µM -7% | [5]; at 3.7 µM -5% | [5]; [16] -5% | [5]; at 11.0 µM -3% | [5]; at 33.0 µM 0% | [5]; [17] -4% | [5]; at 50.0 µM 28.4% | [5]; at 100.0 µM 6% | [6]; [16] -1% | [6]; [17] 33% | [6]; at 50.0 µM 36.5% | [7]; at 1.2 µM -2% | [7]; at 3.7 µM -5% | [7]; at 11.0 µM -5% | [7]; at 33.0 µM -4% | [7]; at 100.0 µM 4% | [8]; [16] -7% | [8]; [17] 13% | [8]; at 50.0 µM -99% | [9]; at 1.2 µM 0% | [9]; at 3.7 µM 2% | [9]; [16] 1% | [9]; at 11.0 µM 6% | [9]; at 33.0 µM 11% | [9]; [17] 7% | [9]; at 50.0 µM 52.4% | [9]; at 100.0 µM 14% | [10]; at 1.2 µM -3% | [10]; at 3.7 µM -4% | [10]; at 11.0 µM -3% | [10]; at 33.0 µM -3% | [10]; at 100.0 µM 1% | [11]; at 1.2 µM -2% | [11]; at 3.7 µM 1% | [11]; at 11.0 µM 5% | [11]; at 33.0 µM 10% | [11]; at 100.0 µM 18% | [12]; at 1.2 µM -1% | [12]; at 3.7 µM 2% | [12]; at 11.0 µM 2% | [12]; at 33.0 µM 8% | [12]; at 100.0 µM 17% | [13]; [16] -6% | [13]; [17] 64% | [13]; at 50.0 µM 44.4% | [14]; at 1.2 µM 1% | [14]; at 3.7 µM 3% | [14]; at 11.0 µM 2% | [14]; at 33.0 µM 8% | [14]; at 100.0 µM 14%

CC(C)=NOC(=O)Nc1ccc(Cl)cc1
inactive: [1]; at 1.2 µM 1% | [1]; at 3.7 µM -7% | [1]; at 11.0 µM -8% | [1]; at 33.0 µM 15% | [1]; at 100.0 µM 66% | [2]; at 1.2 µM -24% | [2]; at 3.7 µM -27% | [2]; at 11.0 µM -21% | [2]; at 33.0 µM -18% | [2]; at 100.0 µM 14% | [3]; at 1.2 µM -41% | [3]; at 3.7 µM -60% | [3]; at 11.0 µM -56% | [3]; at 33.0 µM -11% | [4]; at 1.2 µM 2% | [4]; at 3.7 µM 11% | [4]; at 11.0 µM -3% | [4]; at 33.0 µM 28% | [4]; at 50.0 µM 58.2% | [4]; at 100.0 µM 67% | [5]; at 1.2 µM -40% | [5]; at 3.7 µM -26% | [5]; at 11.0 µM -24% | [5]; at 33.0 µM -7% | [5]; at 50.0 µM 29.9% | [5]; at 100.0 µM 47% | [15]; at 1.2 µM -48% | [15]; at 3.7 µM -50% | [15]; at 11.0 µM -30% | [15]; at 33.0 µM -25% | [15]; at 100.0 µM 45% | [6]; [16] 0% | [7]; at 1.2 µM -30% | [7]; at 3.7 µM -18% | [7]; at 11.0 µM -6% | [7]; at 33.0 µM 8% | [7]; at 100.0 µM 38% | [8]; at 50.0 µM 37.2% | [9]; at 1.2 µM -12% | [9]; at 3.7 µM -1% | [9]; [16] 28% | [9]; at 11.0 µM 0% | [9]; at 33.0 µM 8% | [9]; at 50.0 µM 47% | [9]; at 100.0 µM 64% | [10]; at 1.2 µM -34% | [10]; at 3.7 µM -25% | [10]; at 11.0 µM -21% | [10]; at 33.0 µM 5% | [11]; at 1.2 µM -25% | [11]; at 3.7 µM -17% | [11]; at 11.0 µM -22% | [11]; at 33.0 µM 21% | [12]; at 1.2 µM -16% | [12]; at 3.7 µM -12% | [12]; at 11.0 µM -14% | [12]; at 33.0 µM 33% | [13]; [16] 61% | [13]; at 50.0 µM 46.7% | [14]; at 1.2 µM -32% | [14]; at 3.7 µM -38% | [14]; at 11.0 µM -39% | [14]; at 33.0 µM 10%
active: [3]; at 100.0 µM 74% | [4]; [16] 87% | [4]; [17] 98% | [5]; [16] 76% | [5]; [17] 99% | [6]; [17] 92% | [6]; at 50.0 µM 72.8% | [8]; [16] 77% | [8]; [17] 90% | [9]; [17] 81% | [10]; at 100.0 µM 79% | [11]; at 100.0 µM 83% | [12]; at 100.0 µM 84% | [13]; [17] 99% | [14]; at 100.0 µM 72%
